Reference: PubChem BioAssay (EPA / NIEHS)
Inconclusive results are not listed. Active and inactive are the calls of the source. Rule for the calls, unless noted: active = hit-call score of the fitted dose curve at least 0.9, where 1 is the maximum; inactive = score below 0.9.

System: not listed separately
Test: CCTE_Harrill_HTTr_Viability_MCF7: CCTE's 6-hour Cell Viability Assessment for the High-Throughput Transcriptomics (HTTr) Platform, in MCF-7 cells cultured in DMEM + 10% fetal bovine serum, Harrill Lab (AID 2284010)
Outline: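 Cells were dosed with chemicals in an eight-point dilution series, imaged 6 hours later for propidium iodide uptake, and the endpoint was analyzed by bidirectional fitting against DMSO as negative control.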

| SMILES | outcome |
| --- | --- |
| CC(C)(C)c1ccc(O)c(C(C)(C)C)c1 | inactive |
| CCCCC[C@H](O)CC(=O)CCc1ccc(O)c(OC)c1 | inactive |
| c1ccc2cc3c(ccc4ccccc43)cc2c1 | inactive |
| O=C(/C=C/c1ccc(O)cc1)CC(=O)/C=C/c1ccc(O)cc1 | inactive |

System: not listed separately
Test: CCTE_Harrill_HTTr_Apoptosis_MCF7: CCTE's 6-hour Apoptosis Assessment for the High-Throughput Transcriptomics (HTTr) Platform, in MCF-7 cells cultured in DMEM + 10% fetal bovine serum, Harrill Lab (AID 2284011)
Outline: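 High-content imaging of CellEvent Caspase 3/7 Green signal follows a six-hour exposure, with eight concentrations per chemical. MCF-7 cells grown in DMEM plus 10% fetal bovine serum; activity fitted in both directions against DMSO.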

| SMILES | outcome | AC50 |
| --- | --- | --- |
| CCc1nn(C2CCCCC2)c2cc(C3(C#N)CCC(C(=O)O)CC3)ccc12 (stereo unspecified) | inactive |  |
| CCCCCCCCC(=O)O | inactive |  |
| C#C[C@]1(O)CC[C@H]2[C@@H]3CCC4=CC(=O)CC[C@@H]4[C@H]3CC[C@@]21C | inactive |  |
| CC(C)(C)c1ccc(O)c(C(C)(C)C)c1 | inactive |  |
| CCCOC(=O)c1ccc(O)cc1 | inactive |  |
| CCCCC[C@H](O)CC(=O)CCc1ccc(O)c(OC)c1 | inactive |  |
| c1ccc2c(c1)Cc1ccccc1-2 | inactive |  |
| COc1cc(CCC(=O)CC(=O)CCc2ccc(O)c(OC)c2)ccc1O | inactive |  |
| CC(O)C(=O)O (stereo unspecified) | inactive |  |
| COCC(C)OCC(C)O (stereo unspecified) | inactive |  |
| CCCCCCCC(=O)O | inactive |  |
| OCCC(F)(F)C(F)(F)C(F)(F)C(F)(F)C(F)(F)C(F)(F)F | inactive |  |
| CCN(CC)CCNc1ccc(CNC=O)c2sc3ccc(OC)cc3c(=O)c12 | inactive |  |
| CCCCC(CC)COC(=O)CCCCC(=O)OCC(CC)CCCC (stereo unspecified) | inactive |  |
| Cc1oc(-c2ccccc2)nc1CCOc1ccc(C[C@H](Nc2ccccc2C(=O)c2ccccc2)C(=O)O)cc1 | inactive |  |
| CC(O)CO (stereo unspecified) | inactive |  |
| CC1=C(/C=C/C(C)=C/C=C/C(C)=C/C(=O)O)C(C)(C)CCC1 | inactive |  |

| SMILES | outcome | AC50 |
| --- | --- | --- |
| CCOC(=O)CC(O)(CC(=O)OCC)C(=O)OCC | inactive |  |
| c1ccc2cc3c(ccc4ccccc43)cc2c1 | inactive |  |
| CCCCCCC(=O)O | inactive |  |
| O=C(/C=C/c1ccc(O)cc1)CC(=O)/C=C/c1ccc(O)cc1 | inactive |  |
| N#C[C@@H]1CC(F)(F)CN1C(=O)CNC1CC2CCC(C1)N2c1ncccn1 (stereo partly specified) | inactive |  |
| Cc1cc(C)c(O)c(C)c1 | inactive |  |
| CC(C)(C)CC(C)(C)c1ccc(O)c(-n2nc3ccccc3n2)c1 | inactive |  |
| O=C(O)Cc1cc(I)c(Oc2cc(I)c(O)c(I)c2)c(I)c1 | inactive |  |
| c1ccc2c(c1)ccc1ccccc12 | inactive |  |
| CC(=O)CC(C)(C)O | inactive |  |
| ClC1=C(Cl)C(Cl)(Cl)C(Cl)=C1Cl | inactive |  |
| NC(=O)N1C(=O)C(C(=O)c2cc(Cl)cs2)c2cc(F)c(Cl)cc21 (stereo unspecified) | inactive |  |
| Oc1cccc(O)c1 | inactive |  |
| Nc1cccc2c(N)cccc12 | inactive |  |
| OC1CCCCC1 | inactive |  |
| C[C@@H]1C[C@H]2[C@@H]3CCC4=CC(=O)C=C[C@]4(C)[C@@]3(F)[C@@H](O)C[C@]2(C)[C@@]1(O)C(=O)COP(=O)(O)O | inactive |  |
| O=C1OC2(c3ccccc31)c1cc(Br)c(O)c(Br)c1Oc1c2cc(Br)c(O)c1Br |  | 1.92 µM (active) |

System: not listed separately
Test: CCTE_Harrill_HTTr_CellCount_MCF7: CCTE's Cell Proliferation Assessment for the High-Throughput Transcriptomics (HTTr) Platform, Harrill Lab (AID 2284012; active = hit-call score of the fitted dose curve at least 0.9, where 1 is the maximum;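 note: count of Hoechst-stained nuclei per well by high-content imaging in MCF-7 cells; cells exposed to compound for six hours; intended direction is loss of nuclei count meaning fewer cells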)
Outline: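 Chemicals in eight-point dilution series are added to MCF-7 cells for six hours, nuclei are stained with Hoechst and imaged, and per-well nuclei counts are fitted in both directions relative to DMSO controls.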

| SMILES | outcome |
| --- | --- |
| CCc1nn(C2CCCCC2)c2cc(C3(C#N)CCC(C(=O)O)CC3)ccc12 (stereo unspecified) | inactive |
| CCCCCCCCC(=O)O | inactive |
| C#C[C@]1(O)CC[C@H]2[C@@H]3CCC4=CC(=O)CC[C@@H]4[C@H]3CC[C@@]21C | inactive |
| CC(C)(C)c1ccc(O)c(C(C)(C)C)c1 | inactive |
| CCCOC(=O)c1ccc(O)cc1 | inactive |
| CCCCC[C@H](O)CC(=O)CCc1ccc(O)c(OC)c1 | inactive |
| c1ccc2c(c1)Cc1ccccc1-2 | inactive |
| COc1cc(CCC(=O)CC(=O)CCc2ccc(O)c(OC)c2)ccc1O | inactive |
| COCC(C)OCC(C)O (stereo unspecified) | inactive |
| OCCC(F)(F)C(F)(F)C(F)(F)C(F)(F)C(F)(F)C(F)(F)F | inactive |
| CCN(CC)CCNc1ccc(CNC=O)c2sc3ccc(OC)cc3c(=O)c12 | inactive |
| CCCCC(CC)COC(=O)CCCCC(=O)OCC(CC)CCCC (stereo unspecified) | inactive |
| Cc1oc(-c2ccccc2)nc1CCOc1ccc(C[C@H](Nc2ccccc2C(=O)c2ccccc2)C(=O)O)cc1 | inactive |
| CC(O)CO (stereo unspecified) | inactive |
| CC1=C(/C=C/C(C)=C/C=C/C(C)=C/C(=O)O)C(C)(C)CCC1 | inactive |
| CCOC(=O)CC(O)(CC(=O)OCC)C(=O)OCC | inactive |
| CCCCCCC(=O)O | inactive |
| O=C(/C=C/c1ccc(O)cc1)CC(=O)/C=C/c1ccc(O)cc1 | inactive |
| Cc1cc(C)c(O)c(C)c1 | inactive |
| O=C(O)Cc1cc(I)c(Oc2cc(I)c(O)c(I)c2)c(I)c1 | inactive |
| CC(=O)CC(C)(C)O | inactive |
| ClC1=C(Cl)C(Cl)(Cl)C(Cl)=C1Cl | inactive |
| NC(=O)N1C(=O)C(C(=O)c2cc(Cl)cs2)c2cc(F)c(Cl)cc21 (stereo unspecified) | inactive |
| OC1CCCCC1 | inactive |
| C[C@@H]1C[C@H]2[C@@H]3CCC4=CC(=O)C=C[C@]4(C)[C@@]3(F)[C@@H](O)C[C@]2(C)[C@@]1(O)C(=O)COP(=O)(O)O | inactive |
| O=C1OC2(c3ccccc31)c1cc(Br)c(O)c(Br)c1Oc1c2cc(Br)c(O)c1Br | inactive |

Molecular target: Estrogen receptor (Homo sapiens) (UniProt P03372)
Test: CCTE_Deisenroth_AIME_96WELL_LUC_Active: CCTE's 96-well Estrogen Receptor Transactivation Assay with AIME metabolic competence (ERTA luciferase; metabolism positive), Deisenroth Lab (AID 2284023; active = hit-call score of the fitted dose curve at least 0.9, where 1 is the maximum)
Outline: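 Chemicals pre-incubated 2 h with alginate-immobilized phenobarbital/beta-naphthoflavone-induced male Sprague Dawley rat liver S9, then medium transferred to VM7Luc4E2 cells for 24 h luciferase read-out. 10-point series 0.002 - 200 uM; fitted relative to 17beta-estradiol.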

Sequence of Estrogen receptor (Homo sapiens) (P03372 whole entry, looked up): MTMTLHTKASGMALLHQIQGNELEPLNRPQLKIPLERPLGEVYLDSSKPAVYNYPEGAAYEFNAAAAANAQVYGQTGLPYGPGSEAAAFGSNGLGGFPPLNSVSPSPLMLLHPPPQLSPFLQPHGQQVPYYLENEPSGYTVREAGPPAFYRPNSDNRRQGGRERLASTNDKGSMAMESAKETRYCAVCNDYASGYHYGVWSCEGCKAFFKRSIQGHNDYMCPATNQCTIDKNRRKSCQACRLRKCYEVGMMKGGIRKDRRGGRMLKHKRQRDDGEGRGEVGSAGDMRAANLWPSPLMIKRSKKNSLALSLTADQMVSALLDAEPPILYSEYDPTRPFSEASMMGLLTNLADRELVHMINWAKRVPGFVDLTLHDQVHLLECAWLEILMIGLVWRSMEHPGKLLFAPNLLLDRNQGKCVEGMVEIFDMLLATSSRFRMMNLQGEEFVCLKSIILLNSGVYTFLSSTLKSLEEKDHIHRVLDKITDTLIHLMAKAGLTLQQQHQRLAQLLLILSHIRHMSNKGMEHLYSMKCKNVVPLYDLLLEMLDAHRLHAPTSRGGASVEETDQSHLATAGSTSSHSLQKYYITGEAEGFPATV

| SMILES | AC50 | outcome |
| --- | --- | --- |
| CC(C)(C)c1ccc(O)c(C(C)(C)C)c1 | 26.4 µM (active) |  |
| CCCCC[C@H](O)CC(=O)CCc1ccc(O)c(OC)c1 | 26 µM (active) |  |
| c1ccc2c(c1)Cc1ccccc1-2 |  | inactive |
| CCCCC(CC)COC(=O)CCCCC(=O)OCC(CC)CCCC (stereo unspecified) |  | inactive |
| c1ccc2cc3c(ccc4ccccc43)cc2c1 | 11.8 µM (active) |  |
| O=C(/C=C/c1ccc(O)cc1)CC(=O)/C=C/c1ccc(O)cc1 | 31.4 µM (active) |  |
| c1ccc2c(c1)ccc1ccccc12 |  | inactive |
